# SW480 rerep – DNA re-replication induction in SW480 cells; SW480 DNA re-replication, Hoechst DNA content imaging, 48 h; 1.8% of 340,000 active; AID 624297; Potency, µM (doses to about 46.1 µM), inactives show at the highest dose re-replication activation, usual class: activators; note: % of control where 0% means no effect; nearly all actives have a fitted effect of over 55% in size
#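 Hoechst fluorescence of nuclei (405 nm excitation, 500-530 nm emission) measured by plate-scanning imager after 48 hr compound exposure at 37 C; re-replication scored as increased number of nuclei with elevated intensity.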
# HT1080NT lethal – kills 2HG-producing HT-1080-NT fibrosarcoma cells | Potency, µM (doses to about 46.1 µM), for inactives: at the highest dose activity, negative = less viability, actives largely listed as cytotoxic | 1.6% of 360,000 active | HT-1080-NT fibrosarcoma viability, CellTiter-Glo ATP luminescence, 48 h;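 note: NT is the 2HG producing partner of a matched IDH1 knockdown line; 0% = DMSO-treated cells and -100% = media-only wells without cells; nearly all actives have a fitted effect of over 55% in size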
#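 Fibrosarcoma NT cells, 750 per well in 5% FBS RPMI, were exposed to compound for 48 hours. Viability: CellTiter-Glo luminescence.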
# MCF10A rerep – induces DNA re-replication in MCF 10a normal breast cells; Potency, µM (titrated, usually from 46.1 µM), for inactives: top-dose activity, positive = re-replication, hits mostly activators; MCF 10A DNA re-replication, Hoechst nuclear intensity, 48 h; AID 624296; 2.9% of 350,000 active; note: % of control where 0% means no effect; nearly all actives have a fitted effect of over 50% in size
# KB-3-1 cytotox – KB-3-1 parental cell cytotoxicity. AID 1347075. KB-3-1 viability, CellTiter-Glo ATP luminescence, 72 h. 1.4% of 400,000 active. Potency, µM (doses to about 46.1 µM), actives largely listed as cytotoxic; note: % is set by controls: 0 for no effect and ±100 for the full control effect; nearly all actives have a fitted effect of over 60% in size
#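 Parental KB-3-1 adenocarcinoma cells in phenol-red-free DMEM with 10% FBS were pin-treated with compounds at several concentrations, incubated 72 h at 37 °C, and viability read by CellTiter-Glo luminescence; concentration-effect curves were fitted after normalization.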
# KB-V1 MDR tox – kills drug-selected multidrug resistant KB-V1 cells | Potency, µM (top dose mostly 46.1 µM), hits mostly cytotoxic | KB-V1 MDR cells viability, CellTiter-Glo, 72 h | 3.4% of 400,000 active; note: % is set by controls: 0 for no effect and ±100 for the full control effect; nearly all actives have a fitted effect of over 60% in size
#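 Drug-selected KB-V1 cells, grown in DMEM lacking phenol red with 10% FBS, receive compound titrations; after three days at 37 degrees C, surviving cell ATP is quantified by CellTiter-Glo luminescence and responses normalized and curve-fitted.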
# HT1080 IDH1KD tx – HT-1080 IDH1 knockdown cell toxicity (counter line); AID 686971; 2% of 360,000 active; Potency, µM (doses to about 46.1 µM), for inactives: at the highest dose activity, negative = toxicity, hits mostly cytotoxic; HT-1080 IDH1 knockdown viability, ATP luminescence, 48 h;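 note: 0% = DMSO wells and -100% = cell-free medium wells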
#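 Knockdown cells (IDH1KD HT-1080) received compounds 2 h after plating at 750 cells/well and were kept 48 h at 37 °C in 5% FBS RPMI. A CellTiter-Glo luminescence read gave % activity for curve fitting.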
# * = called active by the depositor; i = inactive; ? = inconclusive; nt = no result given; ! = not active in a repeat. Most compounds without a hit are left out; they make up all but 7.9% or so of the library. Calls come from the whole dose curve; as a rule, active = well fitted curve in the direction sought with a large enough effect; inconclusive = small, poorly fitted or top-dose-only effect, or another doubt; inactive = no such curve, though single readings can be large; an effect the other way counts as inactive or inconclusive. Potency is the fitted concentration of half-maximal effect.
SMILES,SW480 rerep,HT1080NT lethal,MCF10A rerep,KB-3-1 cytotox,KB-V1 MDR tox,HT1080 IDH1KD tx
CCC(C)Nc1sc(S(=O)(=O)CC)nc1S(=O)(=O)c1ccc(C)cc1 (stereo not given),nt,nt,nt,i,i,nt
COC(=O)[C@@H]1N2C(=O)[C@@H](NC(=O)C(C)Oc3ccccc3)[C@H]2SC1(C)C (stereo not given in full),nt,nt,nt,i,i,nt
Cc1nc2ccccc2c2oc(C(=O)NCc3ccccn3)cc12,-4%,-1%,14%,i,2.6µM*,-18%
CCc1ccc(C(=O)c2cn(CC(=O)Nc3ccc4c(c3)OCO4)c3ccc(CC)cc3c2=O)cc1,nt,nt,nt,i,i,nt
Cn1c(CSCc2ccc(F)cc2)nnc1SCC(=O)N1CCN(c2ccccc2)CC1,-5%,-23%,3%,?,16µM*,-21%
COc1ccccc1CCN1CCCC(CN(C)Cc2ccc(OCCO)cc2)C1 (stereo not given),?,-15%,21µM*,i,i,-15%
Cc1ccc2c(c1)CO[C@@]21O[C@H](CCO)C[C@H](O)[C@H]1O,nt,11%,nt,i,i,5%
Clc1ccccc1Cn1nnc2c(NCC3CC3)ncnc21,-1%,-2%,9%,?,?,-4%
COc1ccc2oc(-c3cccc(NC(=O)c4sc5c([N+](=O)[O-])cccc5c4Cl)c3)nc2c1,nt,nt,nt,i,i,nt
CCn1nc(NC(=O)C(C)(C)C)c2cc3cccc(C)c3nc21,?,0%,6.5µM*,i,i,-4%
CCCCCn1cnc2c(sc3nc4c(cc32)CSC(C)(C)C4)c1=O,-75%,-9%,-51%,i,15µM*,-2%
O=[N+]([O-])c1cccnc1S(=O)(=O)c1ccccc1,9.2µM*,12µM*,2.9µM*,?,?,18µM*
COCc1cc(C)nc2sc(C(=O)Nc3ccc(OC(F)(F)F)cc3)c(N)c12,nt,nt,nt,i,i,nt
COc1ccc(CN(C(C)=O)c2ccccc2C(=O)O)cc1,2%,10%,5%,i,i,17%
CN1CCN(C2=C(Cl)C(=O)c3ccccc3C2=O)CC1,5.2µM*,?,4.1µM*,?,?,?
Clc1cccc(Cl)c1/C=C/c1nc2ccccc2[nH]1,21%,?,29%,?,?,?
CCN1/C(=C\C=C(C(C)=O)C(C)=O)Sc2ccccc21,-4%,2%,28%,i,i,-11%
CCCOC(=O)c1[nH]c2c(c1C)C(=O)CC(c1ccc(OC)c(OC)c1)C2 (stereo not given),0%,-5%,0%,i,?,-1%
COc1ccc(CN(C(=O)c2ccco2)c2ccc(C)c(C)c2)cc1,16µM*,?,10µM*,16µM*,?,21µM*
O=[N+]([O-])c1ccc(-c2nc(Nc3ccc(O)cc3)c3ccccc3n2)cc1,-10%,5%,24%,i,i,10%
O=C(C#Cc1ccccc1)c1ccc([N+](=O)[O-])cc1,13µM*,?,?,23µM*,?,?
COc1ccc(CNS(=O)(=O)c2cc3c(cc2C)n(C)c(=O)c(=O)n3C)cc1,nt,nt,nt,i,i,nt
COc1ccc(-c2cc(C)no2)cc1S(=O)(=O)NCc1cccs1,nt,nt,nt,?,i,nt
CCOC(=O)c1c(NC(=O)c2cc(-c3ccccc3)on2)sc2c1CCCC2,nt,nt,nt,i,i,nt
CCOC(=O)N1CCc2c(sc3c2C(=O)NC(c2ccc(C(=O)OC)cc2)N3)C1 (stereo not given),nt,nt,nt,i,i,nt
SMILES,SW480 rerep,HT1080NT lethal,MCF10A rerep,KB-3-1 cytotox,KB-V1 MDR tox,HT1080 IDH1KD tx
O=C(O)c1ccc(N/N=C/c2cn(Cc3ccc(F)cc3)c3ccccc23)cc1,-2%,-16%,?,i,i,-12%
CCC(C)(C(=O)NC1CCCCC1)N(Cc1cccs1)C(=O)Cc1cccs1 (stereo not given),0%,-1%,18%,i,13µM*,0%
CCn1c(=O)n(-c2ccc(F)cc2)c(=O)c2sc3ccccc3c21,nt,nt,nt,i,?,nt
COC(=O)C1(C)COP(=O)(NC23CC4CC(CC(C4)C2)C3)OC1 (stereo not given),-3%,6%,0%,i,18µM*,15%
CC1(C)Oc2ccc3ccc(=O)oc3c2/C(=C/Nc2cccc(O)c2)C1=O,?,?,12µM*,i,?,?
Cc1ccccc1Nc1c(-c2ccc(N3CCOCC3)cc2)nc2ccc(Br)cn12,nt,nt,nt,i,i,nt
CCCCCCCCCCCCCCCC[N+](C)(C)Cc1ccccc1,?,nt,13µM*,nt,nt,nt
O=C(NC(c1ccccc1)c1ccsc1)C1CCN(Cc2ccc(Cl)c(Cl)c2)CC1 (stereo not given),nt,9%,nt,i,i,4%
CCn1ccc(C(=O)NC2=NCCS2)n1,23µM*,-3%,-67%,i,i,13%
CC1CCCN(CCCNC(=O)c2cc3c(Cl)nc4ccccc4c3s2)C1 (stereo not given),?,?,?,i,i,23µM*
N#Cc1ccc(/C=N/NC(=O)c2cc(-c3cccs3)nc3ccccc23)cc1,?,?,21µM*,?,i,10µM*
Cc1ccc(C)c(S(=O)(=O)N2CCCC2CNC(=O)C(=O)NCC2CCCO2)c1 (stereo not given),5.8µM*,18%,27%,i,i,13%
NS(=O)(=O)c1ccc2c(c1)C(=NO)c1cc(S(N)(=O)=O)ccc1-2,-2%,-1%,1%,i,?,-4%
Cn1nccc1NC(=O)CSCC(=O)O,-54%,19%,8.2µM*,i,i,9%
CS(=O)(=O)N(CC(=O)NCCSc1ccccc1)c1cc(C(F)(F)F)ccc1Cl,nt,nt,nt,i,i,nt
Cc1cc(C)n(CC(O)CN(c2ccccc2)S(=O)(=O)c2ccccc2)n1 (stereo not given),-2%,11%,1%,i,i,12%
Cn1cc(-c2coc3c(C(=O)NCc4ccco4)cccc23)cn1,nt,?,nt,?,i,-1%
COc1ccc(CCNC(=O)C2CC(=O)N(c3ccc(C(C)(C)C)cc3)C2)cc1OC (stereo not given),-2%,-1%,0.58µM*,i,i,0%
COc1ccc(NC(=O)C2Cc3c(-c4ccccc4Oc4ccccc4)ccnc3O2)cc1 (stereo not given),nt,0%,nt,i,i,-23%
CC1CCC(C(C)C)C(OC(=O)COC(=O)c2cccn2C)C1 (stereo not given),-4%,10%,?,i,i,1%
